{"source": "ChEMBL document CHEMBL1961873", "about": "“Compounds: GSK PKIS; Assays: Nanosyn kinase panel” (2012)"}
{"target": "Tyrosine-protein kinase Fyn (Homo sapiens) (UniProt P06241)", "sequence (P06241 2-537 limits assumed)": "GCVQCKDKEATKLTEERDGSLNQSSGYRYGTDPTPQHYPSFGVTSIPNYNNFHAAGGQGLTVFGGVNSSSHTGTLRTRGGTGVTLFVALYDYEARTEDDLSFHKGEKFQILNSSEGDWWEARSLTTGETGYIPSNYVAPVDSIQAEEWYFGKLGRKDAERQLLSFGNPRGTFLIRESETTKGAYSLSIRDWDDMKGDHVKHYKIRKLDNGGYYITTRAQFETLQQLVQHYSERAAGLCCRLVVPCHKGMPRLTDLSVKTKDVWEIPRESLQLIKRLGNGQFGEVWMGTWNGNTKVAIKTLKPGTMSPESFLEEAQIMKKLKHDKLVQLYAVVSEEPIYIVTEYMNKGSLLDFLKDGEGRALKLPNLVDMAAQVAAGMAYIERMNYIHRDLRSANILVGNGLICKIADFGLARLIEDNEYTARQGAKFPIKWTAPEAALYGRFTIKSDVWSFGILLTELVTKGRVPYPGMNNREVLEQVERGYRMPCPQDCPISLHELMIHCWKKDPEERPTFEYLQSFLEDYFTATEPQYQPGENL", "details": "at 0.1 µM", "units": {"inhibition": "%"}}
{"smiles": "CCS(=O)(=O)c1ccc(OC)c(Nc2ncc(-c3cccc(OC)c3)o2)c1", "inhibition": 27.6}
{"smiles": "CCn1c(-c2nonc2N)nc2c(C#CC(C)(C)O)nc(OCCNC)cc21", "inhibition": 1.14}
{"smiles": "CN1CCN(C(=O)c2ccc(NC(=O)Nc3ccc(N(C)c4ccnc(Nc5ccc(CS(C)(=O)=O)cc5)n4)cc3)cc2)CC1", "inhibition": 0.29}
{"smiles": "CC(C)c1ccc(Nc2nccc(-c3cnn4ncccc34)n2)cc1", "inhibition": 1.04}
{"smiles": "N#Cc1cccc(Nc2nccc(-c3cnn4ncccc34)n2)c1", "inhibition": 6.76}
{"smiles": "c1ccc(Cc2nc3ccc(Nc4ncnc5ccccc45)cc3[nH]2)cc1", "inhibition": 1.56}
{"smiles": "Cc1ccc(C(=O)NC2CC2)cc1-c1ccc2[nH]ncc2c1", "inhibition": -0.87}
{"smiles": "COC(=O)Nc1nc2cc(Oc3ccc(NC(=O)Nc4cccc(Br)c4)cc3)ccc2[nH]1", "inhibition": 3.15}
{"smiles": "NC(=O)c1sc(-n2cnc3ccccc32)cc1OCc1ccccc1Br", "inhibition": 3.58}
{"smiles": "c1ccc(Nc2ncc(-c3ccccc3)o2)cc1", "inhibition": 3.46}
{"smiles": "CCCN1CCCC(c2ccc(Nc3nc(Nc4cc(F)ccc4C(N)=O)c4cc[nH]c4n3)c(OC)c2)C1", "note": "(stereo not drawn)", "inhibition": 3.45}
{"smiles": "Nc1ccc(C#Cc2cncnc2Nc2ccc(OCc3cccc(F)c3)c(Cl)c2)cc1", "inhibition": 1.67}
{"smiles": "CN(C)C(=O)O[C@H]1CN[C@H](C#Cc2cc3ncnc(Nc4ccc(OCc5cccc(F)c5)c(Cl)c4)c3s2)C1", "inhibition": -0.77}
{"smiles": "O=C1Nc2ccc(-c3cccnc3)cc2C1=Cc1cc(Br)c(O)c(Br)c1", "inhibition": 2.17}
{"smiles": "CS(=O)(=O)Nc1cccc(-c2ccc3c(NC(=O)C4CC4)n[nH]c3c2)c1", "inhibition": 2.53}
{"smiles": "CCS(=O)(=O)c1ccc(OC)c(Nc2nccc(N(C)c3ccc4c(C)n[nH]c4c3)n2)c1", "inhibition": 39}
{"smiles": "COc1cccc(-n2ncc3c(N/N=C/c4ccc(S(C)(=O)=O)cc4)ncnc32)c1", "inhibition": 32.4}
{"smiles": "Cc1ccc2c(-c3ccnc(Nc4cccc(C(F)(F)F)c4)n3)c(-c3ccccc3)nn2n1", "inhibition": 15.6}
{"smiles": "Cc1ccc2c(-c3ccnc(Nc4ccc5c(c4)OCCO5)n3)c(-c3ccc(C(F)(F)F)cc3)nn2n1", "inhibition": 1.42}
{"smiles": "NS(=O)(=O)c1ccc(-c2cc3ccncc3cc2OCc2ccccc2)cc1", "inhibition": 1.04}
{"smiles": "COc1ccc2ncnc(Nc3ccc(OCc4ccccc4)cc3)c2c1", "inhibition": 2.39}
{"smiles": "CCn1c(-c2nonc2N)nc2ccc(F)cc21", "inhibition": 2.04}
{"smiles": "N#Cc1c(NC(=O)c2ccccc2F)sc2c1CCCC2", "inhibition": 1.38}
{"smiles": "COc1cccc(-n2nc(C)c3c(N/N=C(\\C)c4ccncc4)ncnc32)c1", "inhibition": 1.21}
{"smiles": "OCc1ccc(-c2nc(-c3ccccn3)c(-c3ccc4c(c3)OCO4)[nH]2)cc1", "inhibition": 2.25}
{"smiles": "CCOc1nccc2c1nc(-c1nonc1N)n2CC", "inhibition": 0.3}
{"smiles": "NS(=O)(=O)c1ccc(N/N=C2\\C(=O)Nc3ccc(Cl)cc32)cc1", "inhibition": 0.23}
{"smiles": "Cc1ccc(O)cc1Nc1ccnc2ccc(S(C)(=O)=O)cc12", "inhibition": 92.4}
{"smiles": "COC(=O)c1ccc2c(c1)C(=Cc1cc(Br)c(O)c(Br)c1)C(=O)N2", "inhibition": 5.27}
{"smiles": "[O-][S+]1CCN(Cc2ccc(-c3ccc4ncnc(Nc5ccc(OCc6ccccc6)c(Cl)c5)c4c3)o2)CC1", "inhibition": 2.58}
{"smiles": "COc1cccc(-n2ncc3c(N/N=C/c4ccc(C)cc4)ncnc32)c1", "inhibition": 5.39}
{"smiles": "O=S(=O)(CCOCc1ccc(-c2ccc3ncnc(Nc4ccc(OCc5cccc(F)c5)c(Cl)c4)c3c2)o1)c1ccccc1", "inhibition": 2.16}
{"smiles": "COc1cc(/C=N/Nc2ncnc3c2cnn3C(C)C)ccc1O", "inhibition": 8.53}
